# Source: PubChem BioAssay (Tox21)
# Inconclusive results are not listed. Where a call stands in place of a potency, no number is given. Unmarked numbers belong to inactive results. The source made the active and inactive calls. The call rests on the fitted dose curve; in most records, active means well fitted activation curve with a large enough effect in the signal ratio in the repeat runs (not every such curve was filed as active); inconclusive means weak or mixed curves; inactive means flat fitted curve, though single readings scatter; the % refers to the signal ratio.
# Assay: p53 small molecule agonists, cell-based qHTS assay (AID 1963582)
# Conditions: HCT-116 p53RE-bla reporter, beta-lactamase FRET ratio, 16 h; series mostly up to 66 µM
# Method in brief: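 Cells carrying a p53-responsive bla reporter are treated with test compounds for 16 h at 37 C; beta-lactamase activity is then detected with LiveBLAzer B/G FRET substrate after 2 h at room temperature.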
SMILES,Potency,activation
CNC(=O)O/N=C(\C)SC,inactive,–
CC(=O)c1ccc(-c2ccccc2)cc1,inactive,–
C[N+](C)(C)CCCl,inactive,–
CC(Cc1ccc(OCC(=O)O)cc1)NCC(O)c1csc(C(F)(F)F)n1 (stereo unspecified),inactive,–
CCCCCCCCCCCCN=C(N)N,–,-3.75% [at 2.33 µM]
CCOP(=S)(OCC)SCS(=O)(=O)CC,inactive,–
O=c1[nH]c2ccccc2n1C1CCNCC1,inactive,–
COP(=O)(OC)Oc1ccc([N+](=O)[O-])cc1,inactive,–
C#CC(O)(C=CCl)CC (stereo unspecified),inactive,–
CC1=C2C[C@H]3[C@@H](CC=C4C[C@@H](O)CC[C@@]43C)[C@@H]2CC[C@]12O[C@@H]1C[C@H](C)CN[C@H]1[C@H]2C,inactive,–
CNC(=O)Oc1cc(C)c(SC)c(C)c1,inactive,–
NCC1(CC(=O)O)CCCCC1,inactive,–
CCCN1CCC[C@@H]2Cc3[nH]ncc3C[C@H]21,inactive,–
CCSCc1ccccc1OC(=O)NC,inactive,–
CON(C)C(=O)Nc1ccc(Br)cc1,inactive,–
O=C1C(Cl)C(CCl)CN1c1cccc(C(F)(F)F)c1 (stereo unspecified),inactive,–
C(COCC1CO1)OCC1CO1 (stereo unspecified),inactive,–
COc1cccc(C(=O)CCN[C@@H](C)[C@H](O)c2ccccc2)c1,inactive,–

SMILES,Potency,activation
N#CNC#N,inactive,–
CCCC[N+]1(C)[C@@H]2CC(OC(=O)[C@H](CO)c3ccccc3)C[C@H]1[C@@H]1O[C@@H]12 (stereo partly specified),inactive,–
CCCCCCCCCCCCCN1CC(C)OC(C)C1 (stereo unspecified),inactive,–
N[C@@H]1C[C@H]1c1ccccc1,inactive,–
O=C(O)C(F)(F)C(F)(F)C(F)(F)C(F)(F)C(F)(F)C(F)(F)C(F)(F)C(F)(F)C(F)(F)F,inactive,–
CCOc1ccc(C(C)(C)COCc2cccc(Oc3ccccc3)c2)cc1,inactive,–
CC(=O)CCc1ccc2c(c1)OCO2,inactive,–
CSc1ccc(C(=O)C(C)(C)N2CCOCC2)cc1,inactive,–
COc1ccc([N+](=O)[O-])cc1O,inactive,–
Cc1ccc(N(SC(F)(Cl)Cl)S(=O)(=O)N(C)C)cc1,inactive,–
Cc1cccc(OP(=O)(Oc2cccc(C)c2)Oc2cccc(C)c2)c1,inactive,–
O=CNC(N1CCN(C(NC=O)C(Cl)(Cl)Cl)CC1)C(Cl)(Cl)Cl (stereo unspecified),inactive,–
CCc1cc(OC)c(C[C@H](C)N)cc1OC,inactive,–
CC(C)(C)OO,inactive,–
CNC(=O)Oc1ccc(N(C)C)c(C)c1,inactive,–
Cc1nc(N)nc(N)n1,inactive,–
CCCCS(=O)(=O)Cl,inactive,–
C[N+]1(CCF)[C@@H]2CC[C@H]1CC(OC(=O)C(O)(c1ccccc1)c1ccccc1)C2 (stereo partly specified),inactive,–
